# Assay results taken from PubChem BioAssay (EPA / NIEHS).
# Values joined by “and” are separate entries in the source; they are usually repeats but may differ in a detail not shown here. Identical values can stand only once. Results filed as inconclusive are left out. A structure can be active in one record and inactive in another. Active and inactive are the calls of the source. The calls were made as follows, unless noted: active = hit-call score of the fitted dose curve at least 0.9, where 1 is the maximum; inconclusive = response in the unintended direction; inactive = score below 0.9.
# Experiments:
# Caspase-3 (Homo sapiens) = Caspase-3 (Homo sapiens) (UniProt P42574); test: NVS_ENZ_hCASP3: NovaScreen (NVS) Enzymatic Assay for human Caspase 3 (CASP3) (AID 2283139)
# Method in brief: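 Single-concentration screening at 25 uM in duplicate, with concentration-response follow-up to a 50 uM maximum for chemicals passing the threshold. Caspase-3 (human, E. coli-expressed) activity was read as substrate fluorescence after 1 h, with loss of signal relative to DMSO.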
# [1] = molecular target: Cytochrome P450 2C19 (Homo sapiens) (UniProt P33261); test: NVS_ADME_hCYP2C19: NovaScreen (NVS) CYP450-related Enzyme Activity (ADME) Assay for human CYP2C19 (AID 2283113);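 also: potency for inhibition seen as loss of fluorescent signal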
# Method in brief: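 Compounds first screened in duplicate at 10 uM, then confirmed in concentration series. Insect-cell-expressed human CYP2C19 turned over a fluorogenic substrate, and fluorescence was read after 1 h. Inhibition taken as signal loss relative to acetonitrile.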
# [2] = molecular target: human CYP2C9, CYP2C9 (gene 1559) (UniProt P11712); test: NVS_ADME_hCYP2C9: NovaScreen (NVS) CYP450-related Enzyme Activity (ADME) Assay for human CYP2C9 (AID 2283108)
# human CYP2C9, CYP2C9 (gene 1559), sequence (P11712 whole entry, looked up): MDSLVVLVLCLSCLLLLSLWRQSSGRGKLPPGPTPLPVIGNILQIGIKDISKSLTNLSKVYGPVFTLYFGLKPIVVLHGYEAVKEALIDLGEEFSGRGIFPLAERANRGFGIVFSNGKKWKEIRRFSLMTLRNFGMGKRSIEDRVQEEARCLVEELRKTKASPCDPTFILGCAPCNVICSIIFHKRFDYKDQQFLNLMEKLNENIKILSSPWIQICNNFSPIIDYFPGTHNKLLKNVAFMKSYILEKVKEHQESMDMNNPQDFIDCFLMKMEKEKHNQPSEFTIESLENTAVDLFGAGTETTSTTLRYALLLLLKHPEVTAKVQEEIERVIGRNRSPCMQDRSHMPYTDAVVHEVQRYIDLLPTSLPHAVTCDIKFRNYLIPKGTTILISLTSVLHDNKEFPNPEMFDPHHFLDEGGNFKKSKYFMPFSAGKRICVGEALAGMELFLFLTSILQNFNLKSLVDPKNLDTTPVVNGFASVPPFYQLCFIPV
# Method in brief: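 Cell-free assay of recombinant human CYP2C9 produced in Sf9 cells, with enzyme activity read by fluorescence intensity 0.75 h after compound addition. Loss of signal versus an acetonitrile negative control indicates inhibition. Primary screen used 10 uM in duplicate; actives were retested in concentration series.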
# [3] = molecular target: rat CYP2A2, Cyp2a2 (gene 24895) (UniProt P15149); test: NVS_ADME_rCYP2A2: NovaScreen (NVS) CYP450-related Enzyme Activity (ADME) Assay for rat CYP2A2 (AID 2283116)
# rat CYP2A2, Cyp2a2 (gene 24895), sequence (P15149 whole entry, looked up): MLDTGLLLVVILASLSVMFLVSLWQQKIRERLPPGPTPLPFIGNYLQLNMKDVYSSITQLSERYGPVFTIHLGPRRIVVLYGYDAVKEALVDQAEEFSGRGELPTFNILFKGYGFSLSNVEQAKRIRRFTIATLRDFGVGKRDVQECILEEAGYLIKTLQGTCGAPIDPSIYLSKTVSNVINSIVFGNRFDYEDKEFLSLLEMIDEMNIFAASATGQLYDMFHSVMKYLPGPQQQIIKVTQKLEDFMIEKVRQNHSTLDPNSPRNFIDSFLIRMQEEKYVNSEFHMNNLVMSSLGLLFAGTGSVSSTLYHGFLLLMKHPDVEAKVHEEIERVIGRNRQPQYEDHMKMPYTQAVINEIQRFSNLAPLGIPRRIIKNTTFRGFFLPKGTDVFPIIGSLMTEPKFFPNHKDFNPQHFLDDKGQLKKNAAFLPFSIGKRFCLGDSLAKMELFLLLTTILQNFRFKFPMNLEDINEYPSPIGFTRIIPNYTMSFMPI
# Method in brief: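 Compounds first tested in duplicate at 10 uM, then in singleton concentration series up to 20 uM when over threshold. Activity of the recombinant enzyme read by fluorescence at 0.2 h, normalised to acetonitrile vehicle.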
# [4] = molecular target: rat CYP2C11, Cyp2c11 (gene 29277) (UniProt P08683); test: NVS_ADME_rCYP2C11: NovaScreen (NVS) CYP450-related Enzyme Activity (ADME) Assay for rat CYP2C11 (AID 2283118)
# rat CYP2C11, Cyp2c11 (gene 29277), sequence (P08683 whole entry, looked up): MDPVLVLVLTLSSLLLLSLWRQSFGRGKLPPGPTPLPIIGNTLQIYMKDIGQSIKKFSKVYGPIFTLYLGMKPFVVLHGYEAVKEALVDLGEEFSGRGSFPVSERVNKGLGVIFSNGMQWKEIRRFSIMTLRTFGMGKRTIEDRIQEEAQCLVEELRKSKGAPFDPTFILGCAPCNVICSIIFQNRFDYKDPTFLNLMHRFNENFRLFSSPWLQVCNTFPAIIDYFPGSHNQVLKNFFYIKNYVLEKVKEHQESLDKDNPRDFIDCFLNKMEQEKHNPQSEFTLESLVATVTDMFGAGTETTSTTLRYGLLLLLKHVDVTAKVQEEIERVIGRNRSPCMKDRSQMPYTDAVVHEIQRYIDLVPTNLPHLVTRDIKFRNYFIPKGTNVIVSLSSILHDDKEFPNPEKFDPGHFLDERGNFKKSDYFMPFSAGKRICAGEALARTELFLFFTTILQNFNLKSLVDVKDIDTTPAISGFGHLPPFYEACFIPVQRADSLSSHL
# Method in brief: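 Screened first at 10 uM in duplicate, hits followed by concentration-response. Recombinant rat enzyme activity monitored by fluorescence 0.33 h post-dosing, normalised to acetonitrile negative control.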
# rat CYP2C6, gene 293989 = test: NVS_ADME_rCYP2C6: NovaScreen (NVS) CYP450-related Enzyme Activity (ADME) Assay for rat CYP2C6 (AID 2283120)
# Method in brief: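 Compounds first tested in duplicate at 10 uM, hits (e.g. 30% inhibition) re-run in singleton dose series to a 20 uM top concentration. Enzyme activity of recombinant rat CYP2C6 measured via fluorescent substrate turnover after 1 h; acetonitrile baseline.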
# rat CYP3A1, gene 25642 = test: NVS_ADME_rCYP3A1: NovaScreen (NVS) CYP450-related Enzyme Activity (ADME) Assay for rat CYP3A1 (AID 2283126)
# Method in brief: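 Compounds went first at 10 uM duplicate, then to series with 20 uM maximum. Fluorescence from substrate turnover by the recombinant enzyme was measured 0.5 h post-dosing, inhibition scored against acetonitrile vehicle.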
# [5] = molecular target: rat CYP3A2, Cyp3a2 (gene 266682) (UniProt P05183); test: NVS_ADME_rCYP3A2: NovaScreen (NVS) CYP450-related Enzyme Activity (ADME) Assay for rat CYP3A2 (AID 2283128)
# rat CYP3A2, Cyp3a2 (gene 266682), sequence (P05183 whole entry, looked up): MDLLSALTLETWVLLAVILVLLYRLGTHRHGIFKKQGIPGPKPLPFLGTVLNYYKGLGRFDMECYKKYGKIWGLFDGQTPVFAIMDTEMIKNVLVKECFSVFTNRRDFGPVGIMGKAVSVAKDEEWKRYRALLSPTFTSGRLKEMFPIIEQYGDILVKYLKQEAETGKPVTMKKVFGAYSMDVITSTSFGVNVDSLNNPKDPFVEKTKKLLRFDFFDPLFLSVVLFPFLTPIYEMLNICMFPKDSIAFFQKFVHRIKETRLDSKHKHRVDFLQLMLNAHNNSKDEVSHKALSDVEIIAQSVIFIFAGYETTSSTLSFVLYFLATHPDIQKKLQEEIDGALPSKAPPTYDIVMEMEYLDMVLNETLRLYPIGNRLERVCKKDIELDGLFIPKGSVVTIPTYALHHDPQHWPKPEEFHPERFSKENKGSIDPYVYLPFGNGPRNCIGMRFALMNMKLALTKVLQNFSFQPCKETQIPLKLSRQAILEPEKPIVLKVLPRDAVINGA
# Method in brief: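 Fluorescence readout of extracted rat CYP3A2 activity 0.5 h post-dose, acetonitrile as negative control. Single-point testing in duplicate at 10 uM, followed by concentration series to a 20 uM maximum for actives.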
# [6] = molecular target: human AKT serine/threonine Kinase 1 (AKT1), AKT1 (gene 207) (UniProt P31749); test: NVS_ENZ_hAKT1: NovaScreen (NVS) Enzymatic Assay for human AKT serine/threonine Kinase 1 (AKT1) (AID 2283138)
# human AKT serine/threonine Kinase 1 (AKT1), AKT1 (gene 207), sequence (P31749 whole entry, looked up): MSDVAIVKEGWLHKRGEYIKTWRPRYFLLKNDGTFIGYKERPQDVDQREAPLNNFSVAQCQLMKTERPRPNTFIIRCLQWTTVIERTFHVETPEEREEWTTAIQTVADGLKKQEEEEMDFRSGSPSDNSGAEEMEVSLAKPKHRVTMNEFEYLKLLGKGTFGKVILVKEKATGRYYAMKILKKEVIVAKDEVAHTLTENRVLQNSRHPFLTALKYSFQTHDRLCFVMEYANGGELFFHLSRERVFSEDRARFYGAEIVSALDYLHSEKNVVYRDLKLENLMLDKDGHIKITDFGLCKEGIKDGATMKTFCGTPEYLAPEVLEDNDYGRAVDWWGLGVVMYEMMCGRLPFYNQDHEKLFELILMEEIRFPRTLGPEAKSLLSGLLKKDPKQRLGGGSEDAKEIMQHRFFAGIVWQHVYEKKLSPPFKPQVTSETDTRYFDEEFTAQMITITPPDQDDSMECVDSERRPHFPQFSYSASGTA
# Method in brief: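 A biochemical assay with recombinant enzyme and specific substrate, read by fluorescence intensity with mobility-shift separation 1 hour after dosing. Actives from 25 uM duplicate screening were titrated up to 50 uM against DMSO baseline.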
# [7] = molecular target: human Caspase 5 (CASP5), CASP5 (gene 838) (UniProt P51878); test: NVS_ENZ_hCASP5: NovaScreen (NVS) Enzymatic Assay for human Caspase 5 (CASP5) (AID 2283137)
# human Caspase 5 (CASP5), CASP5 (gene 838), sequence (P51878 whole entry, looked up): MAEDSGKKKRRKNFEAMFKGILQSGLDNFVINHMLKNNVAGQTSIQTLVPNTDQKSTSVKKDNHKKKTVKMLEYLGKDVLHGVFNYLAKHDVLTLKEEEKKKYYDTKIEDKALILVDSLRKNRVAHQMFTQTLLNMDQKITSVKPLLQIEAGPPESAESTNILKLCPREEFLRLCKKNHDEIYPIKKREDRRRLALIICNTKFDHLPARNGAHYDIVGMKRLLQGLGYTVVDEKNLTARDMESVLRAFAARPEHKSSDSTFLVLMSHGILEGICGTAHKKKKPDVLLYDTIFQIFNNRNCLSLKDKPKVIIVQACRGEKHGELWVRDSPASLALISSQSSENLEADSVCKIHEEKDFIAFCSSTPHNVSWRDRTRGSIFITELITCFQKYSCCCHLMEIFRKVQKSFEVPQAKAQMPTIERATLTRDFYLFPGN
# Method in brief: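 Caspase 5 enzyme activity, detected as fluorescence signal loss, is measured in a biochemical format using E. coli-expressed protein. Reading occurs 2 hours post-dosing. Screening runs at 25 uM, with confirmed actives titrated to 50 uM maximum.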
# [8] = molecular target: human CYP2D6, CYP2D6 (gene 1565) (UniProt P10635); test: NVS_ADME_hCYP2D6: NovaScreen (NVS) CYP450-related Enzyme Activity (ADME) Assay for human CYP2D6 (AID 2283107)
# human CYP2D6, CYP2D6 (gene 1565), sequence (P10635 whole entry, looked up): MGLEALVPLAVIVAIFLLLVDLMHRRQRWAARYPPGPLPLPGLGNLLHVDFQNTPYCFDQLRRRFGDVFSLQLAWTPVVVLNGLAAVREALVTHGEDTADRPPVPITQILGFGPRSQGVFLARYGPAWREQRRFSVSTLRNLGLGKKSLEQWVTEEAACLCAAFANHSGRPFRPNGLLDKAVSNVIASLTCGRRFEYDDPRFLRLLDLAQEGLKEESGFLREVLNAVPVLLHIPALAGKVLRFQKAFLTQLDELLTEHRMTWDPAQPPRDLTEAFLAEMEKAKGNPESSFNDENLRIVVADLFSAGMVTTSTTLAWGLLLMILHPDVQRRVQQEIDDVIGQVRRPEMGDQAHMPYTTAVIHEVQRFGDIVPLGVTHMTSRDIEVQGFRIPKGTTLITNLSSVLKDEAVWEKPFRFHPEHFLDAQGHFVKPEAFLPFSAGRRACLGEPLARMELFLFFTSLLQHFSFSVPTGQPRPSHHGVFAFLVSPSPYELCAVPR
# Method in brief: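 Fluorescence readout of recombinant CYP2D6 (insect-cell derived) activity after 1 h incubation with test chemical. Acetonitrile served as baseline, loss-of-signal direction. Single-concentration duplicate screening at 10 uM preceded concentration-response retesting.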
# [9] = molecular target: Cytochrome P450 3A4 (Homo sapiens) (UniProt P08684); test: NVS_ADME_hCYP3A4: NovaScreen (NVS) CYP450-related Enzyme Activity (ADME) Assay for human CYP3A4 (AID 2283110)
# Cytochrome P450 3A4 (Homo sapiens), sequence (P08684 whole entry, looked up): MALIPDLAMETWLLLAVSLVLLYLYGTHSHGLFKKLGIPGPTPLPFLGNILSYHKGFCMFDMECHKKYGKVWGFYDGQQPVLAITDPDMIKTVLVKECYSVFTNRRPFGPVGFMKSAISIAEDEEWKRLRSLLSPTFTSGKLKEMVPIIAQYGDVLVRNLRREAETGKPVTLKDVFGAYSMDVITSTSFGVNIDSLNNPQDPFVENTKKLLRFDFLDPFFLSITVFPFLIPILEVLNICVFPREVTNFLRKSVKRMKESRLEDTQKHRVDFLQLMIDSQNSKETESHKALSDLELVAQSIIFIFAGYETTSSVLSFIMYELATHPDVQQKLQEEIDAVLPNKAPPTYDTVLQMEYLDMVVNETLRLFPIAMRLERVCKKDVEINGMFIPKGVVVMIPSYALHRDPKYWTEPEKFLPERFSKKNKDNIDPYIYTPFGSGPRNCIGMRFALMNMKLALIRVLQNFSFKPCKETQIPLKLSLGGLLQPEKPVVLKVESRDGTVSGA
# Method in brief: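 Activity is derived from decreased fluorescence intensity relative to acetonitrile, measured 0.33 hour after dosing insect-cell-expressed CYP3A4 in a cell-free format. Screening used 10 uM in duplicate before concentration-response follow-up.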
# [10] = molecular target: human Beta-secretase (BACE), BACE1 (gene 23621) (UniProt P56817); test: NVS_ENZ_hBACE: NovaScreen (NVS) Enzymatic Assay for human Beta-secretase (BACE) (AID 2283140);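 also: hits are inhibitors that reduce fluorescent substrate signal versus DMSO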
# human Beta-secretase (BACE), BACE1 (gene 23621), sequence (P56817 whole entry, looked up): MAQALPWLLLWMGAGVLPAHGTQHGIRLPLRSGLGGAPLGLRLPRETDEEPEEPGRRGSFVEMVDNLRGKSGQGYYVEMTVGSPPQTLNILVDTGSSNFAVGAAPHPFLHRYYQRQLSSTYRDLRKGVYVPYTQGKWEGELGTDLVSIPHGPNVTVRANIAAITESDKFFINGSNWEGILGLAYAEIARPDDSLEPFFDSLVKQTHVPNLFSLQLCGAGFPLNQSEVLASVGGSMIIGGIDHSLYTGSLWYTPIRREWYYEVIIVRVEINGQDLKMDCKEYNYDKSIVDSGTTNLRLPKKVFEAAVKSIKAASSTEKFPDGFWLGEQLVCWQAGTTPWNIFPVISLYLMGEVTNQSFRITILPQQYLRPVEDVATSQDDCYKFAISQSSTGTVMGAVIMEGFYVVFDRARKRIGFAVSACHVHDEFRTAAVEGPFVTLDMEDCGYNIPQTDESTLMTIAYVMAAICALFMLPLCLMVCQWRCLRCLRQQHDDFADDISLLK
# Method in brief: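 Enzyme activity of SF9-produced BACE1 is measured cell-free by fluorescence, 1 hour post dosing, normalised to DMSO. Screening used 25 uM in duplicate, with concentration-response follow-up for actives.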
# [11] = molecular target: human AKT serine/threonine Kinase 2 (AKT2), AKT2 (gene 208) (UniProt P31751); test: NVS_ENZ_hAKT2: NovaScreen (NVS) Enzymatic Assay for human AKT serine/threonine Kinase 2 (AKT2) (AID 2283141)
# Method in brief: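 Cell-free fluorescence/electrophoretic mobility shift readout of recombinant human AKT2 activity, 1 h after chemical dosing. Duplicate primary screen at 25 uM, then singleton concentration-response up to 50 uM; loss of signal versus DMSO baseline.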
# CDK2 (gene 1017) = CDK2 (gene 1017) (UniProt P24941); test: NVS_ENZ_hCDK2: NovaScreen (NVS) Enzymatic Assay for human Cyclin-Cependent Kinase 2 (CDK2) (AID 2283144)
# Method in brief: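 Compounds screened in duplicate at 25 uM, then in singleton concentration-response to a maximum of 50 uM, against recombinant CDK2; kinase activity read 1 hr after dosing by fluorescence with mobility-shift separation of substrate and product.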
# [12] = molecular target: human Casein Kinase 1-delta (CK1D), CSNK1D (gene 1453) (UniProt P48730); test: NVS_ENZ_hCK1D: NovaScreen (NVS) Enzymatic Assay for human Casein Kinase 1-delta (CK1D) (AID 2283148)
# Method in brief: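 Recombinant human CK1-delta, cell-free; fluorescent substrate with electrophoretic mobility-shift separation of product, read 1 h after dosing. Single 25 uM duplicate screen, then concentration-response up to 50 uM; loss of signal vs DMSO.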
# [13] = molecular target: rat CYP2A1, Cyp2a1 (gene 24894) (UniProt P11711); test: NVS_ADME_rCYP2A1: NovaScreen (NVS) CYP450-related Enzyme Activity (ADME) Assay for rat CYP2A1 (AID 2283114; active = hit-call score of the fitted dose curve at least 0.9, where 1 is the maximum; inactive = score below 0.9)
# Method in brief: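 Cell-free fluorescence enzyme-activity read on recombinant rat CYP2A1, taken 0.75 h post-dosing. Compounds were screened in duplicate at 10 uM, then hits tested in concentration series (max 20 uM); inhibition scored relative to acetonitrile baseline.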
# [14] = molecular target: rat CYP2C13, Cyp2c13 (gene 171521) (UniProt P20814); test: NVS_ADME_rCYP2C13: NovaScreen (NVS) CYP450-related Enzyme Activity (ADME) Assay for rat CYP2C13 (AID 2283121)
# rat CYP2C13, Cyp2c13 (gene 171521), sequence (P20814 whole entry, looked up): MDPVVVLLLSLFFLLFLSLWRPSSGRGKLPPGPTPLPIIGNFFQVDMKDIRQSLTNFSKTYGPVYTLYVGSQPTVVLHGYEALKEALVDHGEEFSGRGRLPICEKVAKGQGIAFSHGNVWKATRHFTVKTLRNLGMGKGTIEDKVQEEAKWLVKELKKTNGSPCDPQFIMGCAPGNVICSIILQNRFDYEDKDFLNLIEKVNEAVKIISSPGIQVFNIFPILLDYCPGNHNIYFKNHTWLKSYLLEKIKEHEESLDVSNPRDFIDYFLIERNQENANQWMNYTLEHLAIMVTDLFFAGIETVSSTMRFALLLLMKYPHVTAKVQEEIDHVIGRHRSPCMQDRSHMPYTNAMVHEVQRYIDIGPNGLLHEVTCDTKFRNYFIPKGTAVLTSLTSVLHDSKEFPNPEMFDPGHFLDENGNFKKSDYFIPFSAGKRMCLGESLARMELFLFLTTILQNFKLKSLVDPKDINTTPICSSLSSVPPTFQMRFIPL
# Method in brief: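 Inhibition is read as decreased fluorescent product formation, referenced to acetonitrile vehicle. Cell-free recombinant rat Cyp2c13 reaction ran 0.75 hour; compounds first at 10 uM in duplicate, then concentration series for actives.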
# [15] = molecular target: human Caspase 8 (CASP8), CASP8 (gene 841) (UniProt Q14790); test: NVS_ENZ_hCASP8: NovaScreen (NVS) Enzymatic Assay for human Caspase 8 (CASP8) (AID 2283146)
# Method in brief: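 The primary screen tested compounds in duplicate at a single 25 uM concentration, with actives followed up in concentration series. Activity of recombinant (E. coli) protease was measured by fluorescence 1 h post-dose, as signal loss against DMSO.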
# [16] = molecular target: human CYP1A2, CYP1A2 (gene 1544) (UniProt P05177); test: NVS_ADME_hCYP1A2: NovaScreen (NVS) CYP450-related Enzyme Activity (ADME) Assay for human CYP1A2 (AID 2283102)
# Method in brief: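 Enzyme activity of insect-cell-expressed human CYP1A2 measured by fluorescence 0.5 h after compound addition, relative to acetonitrile. Compounds first tested in duplicate at 10 uM, actives followed up in concentration series.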
smiles,measurement,setting,value
CCCCOCCOCCO,outcome,Caspase-3 (Homo sapiens),inactive
C=CC(=O)OCC(CO)(COC(=O)C=C)COC(=O)C=C,AC50,[1],1.76 µM (active)
C#C[C@]1(O)CC[C@H]2[C@@H]3CCc4cc(O)ccc4[C@H]3CC[C@@]21C,AC50,[2],6.68 µM (active) and 7.82 µM (active) and 6.49 µM (active)
same,AC50,[1],1.02 µM (active) and 2.09 µM (active) and 1.18 µM (active)
same,AC50,[3],785 nM (active) and 1.44 µM (active) and 680 nM (active)
same,AC50,[4],2.5 µM (active) and 2.81 µM (active) and 1.76 µM (active)
same,AC50,"rat CYP2C6, gene 293989",1.43 µM (active) and 2.55 µM (active) and 1.67 µM (active)
same,AC50,"rat CYP3A1, gene 25642",2.51 µM (active) and 3.73 µM (active) and 1.4 µM (active)
same,AC50,[5],1.2 µM (active) and 2.59 µM (active) and 1.12 µM (active)
same,outcome,[6],inactive
Nc1ccc(N)c([N+](=O)[O-])c1,AC50,[7],8.68 µM (active) and 13.7 µM (active)
O=S1(=O)CC(Cl)(Cl)C(Cl)(Cl)C1,AC50,[8],4.55 µM (active)
same,AC50,[9],0.431 µM (active)
O=[N+]([O-])c1cc(N(CCO)CCO)ccc1NCCO,AC50,[8],3.87 µM (active)
same,AC50,[2],2.42 µM (active)
same,AC50,[7],8.66 µM (active)
CC/C(=C(\c1ccccc1)c1ccc(OCCN(C)C)cc1)c1ccccc1,outcome,[9],inactive
same,AC50,[6],33.4 µM (active)
same,outcome,[6],inactive
same,outcome,[10],inactive
same,outcome,[11],inactive
same,outcome,CDK2 (gene 1017),inactive
same,outcome,[12],inactive
CC(=O)OC(C)(C)C1CC=C(C)CC1 (configuration not stated),AC50,[1],3.56 µM (active)
CC(C)Cc1ccc(C(C)C(=O)O)cc1 (configuration not stated),outcome,[8],inactive
CC(=O)CCC=C(C)CCC=C(C)C,outcome,[10],inactive
C[C@]12CC[C@@H]3c4ccc(O)cc4CC[C@H]3[C@@H]1CC[C@@H]2O,AC50,[1],813 nM (active) and 2.14 µM (active)
same,outcome,[13],inactive
same,AC50,[3],6.22 µM (active)
same,AC50,[14],492 nM (active) and 892 nM (active) and 748 nM (active)
same,outcome,"rat CYP3A1, gene 25642",inactive
same,AC50,[5],1.48 µM (active)
same,outcome,[11],inactive
O=C(c1ccc(OCCN2CCCCC2)cc1)c1c(-c2ccc(O)cc2)sc2cc(O)ccc12,outcome,[9],inactive
same,outcome,[6],inactive
same,AC50,[10],15.3 µM (active)
same,outcome,[15],inactive
same,outcome,[12],inactive
C=C(C)C(N)=O,outcome,[16],inactive
same,outcome,[6],inactive
O=C1OC2(c3ccc(O)cc3Oc3cc(O)ccc32)c2ccccc21,AC50,[10],7.41 µM (active)
CC1=CC(C)C(C=O)C(C)C1 (configuration not stated) (tested in a mixture with another compound),outcome,[10],inactive
